# According to PubChem BioAssay (NCATS):
# Results filed as inconclusive are left out. Entries that show only a call come without a potency. Activity calls are given as the source filed them. Calls come from the whole dose curve; as a rule, active = well fitted inhibition curve with a large enough effect; inconclusive = small, poorly fitted or top-dose-only effect; inactive = flat fitted curve, though single readings scatter.
# Experiments:
# [1] = biological target: Glutathione peroxidase 1 (Homo sapiens) (UniProt P07203); experiment: Primary qHTS Assay for Inhibitors of Recombinant Selenoprotein Glutathione Peroxidase 1 (GPX1) (AID 1845191)
# Outline: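 GR-coupled readout: NADPH consumption tracked by fluorescence, ex 340/em 450 nm, at t=0 and after 15 min at RT. Final mix 10 nM GPX1, 1 mM GSH, 0.5 mM CHP, 0.5 mM NADPH, 100 nM GR, 0.01% BSA, following 30 min enzyme–compound preincubation.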
# [2] = biological target: Phospholipid hydroperoxide glutathione peroxidase GPX4 (Homo sapiens) (UniProt P36969); experiment: Primary qHTS Assay for Inhibitors of Recombinant Selenoprotein Glutathione Peroxidase 4 (GPX4) (AID 1845192)
# Outline: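 Steps: GPX4 plus compound, 30 min RT; add GR/GSH/NADPH master mix; start with cumene hydroperoxide; read 340/450 nm fluorescence at 0 and 15 min. Finals were 200 nM GPX4, 1 mM GSH, 0.5 mM CHP, 0.5 mM NADPH, 100 nM GR.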
# Note: nearly all actives have a fitted effect of over 65% in size.
# Chain of Glutathione peroxidase 1 (Homo sapiens) (P07203 whole entry, looked up): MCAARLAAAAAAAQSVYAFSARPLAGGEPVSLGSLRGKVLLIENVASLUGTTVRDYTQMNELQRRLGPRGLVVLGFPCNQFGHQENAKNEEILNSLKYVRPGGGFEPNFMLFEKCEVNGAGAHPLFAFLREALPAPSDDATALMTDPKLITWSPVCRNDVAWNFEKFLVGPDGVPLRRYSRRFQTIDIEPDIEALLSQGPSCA
# Chain of Phospholipid hydroperoxide glutathione peroxidase GPX4 (Homo sapiens) (P36969 whole entry, looked up): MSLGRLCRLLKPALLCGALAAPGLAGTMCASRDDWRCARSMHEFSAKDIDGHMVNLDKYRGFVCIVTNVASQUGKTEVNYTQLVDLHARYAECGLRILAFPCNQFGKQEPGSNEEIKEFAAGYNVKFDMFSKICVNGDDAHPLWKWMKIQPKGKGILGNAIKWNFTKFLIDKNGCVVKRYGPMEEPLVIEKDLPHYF
Structure (SMILES),Potency [1],Potency [2]
COc1ccc(-c2cc(=O)c3c(O)cc(O[C@@H]4O[C@H](CO[C@@H]5O[C@@H](C)[C@H](O)[C@@H](O)[C@H]5O)[C@@H](O)[C@H](O)[C@H]4O)cc3o2)cc1O,inactive,inactive
CCCCCCCC(=O)OCC(COC(=O)CCCCCCC)OC(=O)CCCCCCC,inactive,inactive
CCCCOC(=O)c1ccc(N)cc1,inactive,inactive
CC(C)(C)C(=O)OCOC(=O)[C@@H]1N2C(=O)[C@@H](NC(=O)[C@H](N)c3ccccc3)[C@H]2SC1(C)C,inactive,inactive
O=C(Cn1ccnc1[N+](=O)[O-])NCc1ccccc1,inactive,inactive
C[C@]1(Cn2ccnn2)[C@H](C(=O)O)N2C(=O)C[C@H]2S1(=O)=O,inactive,inactive
O=C(O)/C=C/c1ccc(Cn2ccnc2)cc1,inactive,inactive
Cc1c(C)c2c(c(C)c1OC(=O)c1cccnc1)CC[C@@](C)(CCC[C@H](C)CCC[C@H](C)CCCC(C)C)O2,inactive,inactive
C=CCNC(N)=S,inactive,inactive
NS(=O)(=O)c1cc2c(cc1C(F)(F)F)NCNS2(=O)=O,inactive,inactive
CCCCCCCC(=O)OCC(O)CO (stereo not given),inactive,inactive
CC(=O)N[C@@H](Cc1ccc(O)cc1)C(=O)O,inactive,inactive
CCCNC(C)(C)COC(=O)c1ccccc1,inactive,inactive
CN[C@@H]1[C@@H](O)[C@@H](O[C@@H]2[C@H](O)[C@H](O[C@H]3OC(CN)=CC[C@H]3N)[C@@H](N)C[C@H]2N)OCC1(C)O (stereo not given in full),inactive,inactive
CC(=O)NS(=O)(=O)c1ccc(N)cc1,inactive,inactive
COc1ccc(O)cc1,inactive,inactive
COC(=O)c1ccc(O)cc1,inactive,
CC[C@H](C)[C@H](N)C(=O)O,inactive,inactive
CC(C(=O)O)c1ccc2c(c1)Cc1cccnc1O2 (stereo not given),inactive,inactive
CCS(=O)(=O)CCn1c([N+](=O)[O-])cnc1C,inactive,inactive
O=C(O)CNC(=O)c1ccccc1I,inactive,inactive
C/C=C/C(=O)N(CC)c1ccccc1C,inactive,inactive
CC(C)(C)NCC(O)COc1cccc2c1CCC(=O)N2 (stereo not given),inactive,inactive
O=C(CCBr)N1CCN(C(=O)CCBr)CC1,inactive,inactive

Structure (SMILES),Potency [1],Potency [2]
OCCN1C[C@H](O)[C@@H](O)[C@H](O)[C@H]1CO,inactive,inactive
Cc1[nH]c(C)c(Cl)c(=O)c1Cl,inactive,inactive
CN[C@@H]1[C@H](O)[C@H](NC)[C@H]2O[C@@]3(O)C(=O)C[C@@H](C)O[C@H]3O[C@@H]2[C@H]1O,inactive,inactive
O=C1C(c2[nH]c3ccccc3c2O)=Nc2ccccc21,inactive,inactive
Cc1ccsc1C(=CCCN1CCC[C@@H](C(=O)O)C1)c1sccc1C,inactive,inactive
COc1nccnc1NS(=O)(=O)c1ccc(N)cc1,inactive,inactive
O=S1(=O)OC(c2ccc(O)cc2)(c2ccc(O)cc2)c2ccccc21,inactive,inactive
COCC(=O)Nc1c(I)c(C(=O)NCC(O)CO)c(I)c(C(=O)N(C)CC(O)CO)c1I (stereo not given),inactive,inactive
Cc1cc(O)cc(C)c1Cl,inactive,inactive
C1CCN2C[C@@H]3C[C@@H](CN4CCCC[C@@H]34)[C@H]2C1,inactive,inactive
CCOc1ccccc1O[C@H](c1ccccc1)[C@H]1CNCCO1,inactive,inactive
CO[C@@]1(NC(=O)C(C(=O)O)c2ccc(O)cc2)C(=O)N2C(C(=O)O)=C(CSc3nnnn3C)CO[C@@H]21 (stereo not given in full),inactive,inactive
Cc1c(I)c(=O)n(-c2ccccc2)n1C,inactive,inactive
CCc1cccc(CC)c1NC(=O)CN(CC(=O)O)CC(=O)O,inactive,inactive
NS(=O)(=O)c1cc(-c2nn[nH]n2)c(NCc2cccs2)cc1Cl,inactive,inactive
Cc1c(N(C)C)c(=O)n(-c2ccccc2)n1C,inactive,inactive
COc1ccc2cc(CCC(C)=O)ccc2c1,inactive,inactive
Nc1ccc(C(=O)Oc2ccccc2)c(O)c1,inactive,inactive
Cc1ccccc1N=Nc1ccc(N=Nc2c(O)ccc3ccccc23)c(C)c1,inactive,inactive
CC[N+](CC)(CC(=O)Nc1c(C)cccc1C)Cc1ccccc1,inactive,inactive
O=C(O)CCCc1ccccc1,inactive,inactive
O=C(OOC(=O)c1ccccc1)c1ccccc1,inactive,inactive
O[C@@H]1CO[C@H]2[C@@H]1OC[C@@H]2O,inactive,inactive
CC(=O)Nc1ccc(C(=O)O)cc1,inactive,inactive
